Bioassay records from PubChem.
CHX counter – affects cycloheximide protein synthesis inhibition readout, counter-screen; max response, %; actives 12% (n = 300,000); cell reporter, cycloheximide protein synthesis inhibition counterscreen; in the data active = max response mostly above about 13%, no sharp cut-off; inactive = mostly below about 14%; note: read at 38.3 µM for the half of the compounds with a filed dose
Shiga inhibitor – Shiga toxin inhibition; actives 9.2% (n = 290,000); Vero cells, Shiga toxin protein synthesis inhibition reporter; inhibition, % at 38.7 µM; in the data active = inhibition mostly above about 28%, no sharp cut-off; inactive = mostly below about 43%
Giardia FBPA inh – inhibitors of Giardia lamblia fructose-1,6-bisphosphate aldolase | purified Giardia FBPA | Potency, µM (top dose mostly 59.6 µM), most hits filed as inhibitors | actives 0.71% (n = 290,000) | AID 2451; note: nearly all actives have a fitted effect of over 55% in size
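40 nM FBPA preincubated 10 min at RT with compound (up to 57.5 uM final), then substrate plus GAPDH/TPI/NAD/arsenate coupling and diaphorase/resazurin added. Fluorescence read after 20 min at RT, 525/598 nm.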
LmPK inh – inhibitors of Leishmania mexicana pyruvate kinase. Q27686. purified LmPK, Kinase-Glo ATP luminescence, 1 h. Potency, µM (titrated, usually from 57.5 µM), hits mostly inhibitors. actives 0.37% (n = 290,000). AID 1721
Target sequence (Q27686 whole entry, looked up): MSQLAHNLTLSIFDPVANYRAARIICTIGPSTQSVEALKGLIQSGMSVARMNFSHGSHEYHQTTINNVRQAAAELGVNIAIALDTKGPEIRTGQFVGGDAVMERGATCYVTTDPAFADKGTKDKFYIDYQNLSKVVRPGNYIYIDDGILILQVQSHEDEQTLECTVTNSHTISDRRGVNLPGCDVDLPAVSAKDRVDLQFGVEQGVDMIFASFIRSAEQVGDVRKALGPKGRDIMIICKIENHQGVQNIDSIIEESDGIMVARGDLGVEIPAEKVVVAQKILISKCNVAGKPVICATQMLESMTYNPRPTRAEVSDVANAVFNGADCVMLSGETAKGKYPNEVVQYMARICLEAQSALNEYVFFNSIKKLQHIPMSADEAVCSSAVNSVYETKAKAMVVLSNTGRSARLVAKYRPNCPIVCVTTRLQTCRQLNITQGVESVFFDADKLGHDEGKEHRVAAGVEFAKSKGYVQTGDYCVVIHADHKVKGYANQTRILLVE
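Pyruvate kinase activity monitored as ATP production (luciferase luminescence). Conditions: 0.1 nM enzyme, 0.5 mM PEP, 0.1 mM ADP, 1 h, RT; normalized against uninhibited and no-enzyme wells.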
NS1 function inh – inhibitors of influenza NS1 protein function; Potency, µM (doses to about 46.1 µM); actives 0.4% (n = 270,000); AID 2326; calls by dose curve; note: actives are rising curves; nearly all actives have a fitted effect of over 50% in size
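Read-out: OD600 growth recovery of NS1-expressing budding yeast. Cells grown overnight at 30C in -URA glucose medium, washed, resuspended and diluted 1:100 in 2% galactose assay medium, pH 6.0. Same strain lacking NS1 served as positive control.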
Each line names hits and unclear results; the compound was inactive in the other large screens. This is a sample that favours compounds with a hit; in the whole collection about 14% have one here. Unless noted, calls come from the whole dose curve; as a rule, active = well fitted curve in the direction sought with a large enough effect; inconclusive = small, poorly fitted or top-dose-only effect, or another doubt; inactive = no such curve, though single readings can be large; an effect the other way counts as inactive or inconclusive.

COC(=O)c1ccc(COc2ccc(C(=O)c3ccccc3)cc2)o1	none
COC(=O)c1[nH]c2ccc(Cl)cc2c1NC(=O)Oc1ccccc1	CHX counter 40.0, Shiga inhibitor 56.0
C/C(=N\NC(=O)c1cc(-c2ccc(C)s2)[nH]n1)c1ccncc1	none
Cc1cccc(NC(=O)CCS(=O)(=O)c2cc3c(cc2Cl)NC(=O)CO3)c1	none (no result: Giardia FBPA inh)
CC(C)(C)OC(=O)N1C=CCC1CN1C(=O)COCC1=O (configuration not stated)	none (no result: LmPK inh, NS1 function inh)
CCc1cc2c(=O)c(-c3nc4ccccc4[nH]3)coc2cc1OC(=O)N1CCOCC1	CHX counter 23.9
CCOc1ccc2nc(N3CCCC(C(=O)NC4CCCC4)C3)sc2c1 (configuration not stated)	CHX counter 32.8, Shiga inhibitor 20.3
Cn1c(SCc2ccccc2)nnc1-c1ccc2c(c1)OCO2	CHX counter 49.0, Shiga inhibitor 75.4
COc1cccc(CN2CC34CC(c5ccc(C(C)=O)cc5)C(CC3S2(=O)=O)O4)c1 (configuration not stated)	none (no result: LmPK inh, NS1 function inh)
Nc1nnnn1/N=C/C=C/c1ccccc1	CHX counter 17
CCc1ccc(OCC(=O)NNC(=O)c2cnccn2)c(Br)c1	CHX counter 18.3, Shiga inhibitor 39.0 (no result: Giardia FBPA inh)
COc1cc(C)ccc1OCc1cc(C(=O)N2CCCCCCC2)no1	CHX counter 51, Shiga inhibitor 92 (no result: Giardia FBPA inh)
Cc1cc(Cl)ccc1OCC(=O)NC(=S)Nc1ccc(Cl)cn1	none (no result: Giardia FBPA inh)
O=c1[nH]c2ccccc2nc1C(F)(F)F	none
O=C(Nc1ccccc1)Nc1ccc(F)c([N+](=O)[O-])c1	CHX counter 45, Shiga inhibitor 46
O=S(=O)(Nc1cccc(-c2cn3c(n2)SCC3)c1)c1ccccc1	none (no result: Giardia FBPA inh)
Cc1ccc(/C(N)=N/OC(=O)c2cc(-c3ccccc3)nc3ccccc23)cc1	none
Cc1c(C(=O)Nc2nc3ccccc3[nH]2)oc2ccccc12	CHX counter 47, Shiga inhibitor 100
CC1CCCN(CCCNC(=O)C2CCN(S(=O)(=O)N3CCC4(CC3)OCCO4)CC2)C1 (configuration not stated)	none
COCC(=O)Nc1nc2ccc(C)cc2s1	CHX counter 52, Shiga inhibitor 65, LmPK inh inconclusive
Nc1ccc2nc(-c3cccs3)[nH]c2c1	CHX counter 20, Shiga inhibitor 52, LmPK inh inconclusive
O=C(NC1CCCC1)c1cc(COc2ccc3ncccc3c2)on1	none
CCn1c(NCc2cccc(OC)c2OC)nc2ccccc21	Shiga inhibitor 26.4
O=C(N/N=C1/C[C@@H](O)[C@@H](O)[C@@H]2[C@@H]3C(=O)N(Cc4ccccc4)C(=O)[C@H]3CC[C@@H]12)OCc1ccccc1	none (no result: CHX counter, Shiga inhibitor, LmPK inh, NS1 function inh)
N#Cc1ccc(CS(=O)(=O)c2ccccc2)cc1	none (no result: CHX counter, Shiga inhibitor, LmPK inh, NS1 function inh)
COc1ccc(OC)c(NC(=O)c2ccc(-c3csc(C)n3)cc2)c1	CHX counter 16.2 (no result: Shiga inhibitor)
Cc1ccc(NC(=O)C2CCN(S(C)(=O)=O)CC2)c(C)c1	none
N#C/C(=C/C=C/c1ccccc1)C(=O)Nc1ccccc1	none
COCCNc1ccnc(-c2ccccc2C)n1	none (no result: CHX counter, Shiga inhibitor, LmPK inh, NS1 function inh)
Cc1cccc(/C=N/NC(=O)c2cccc(Cl)c2)n1	CHX counter 16.3
CCOc1ccc(CN(C)C(=O)CNC(=O)c2ccc3ccccc3c2)cc1OC	none
CC(C)(C)C(=O)Nc1nnc(COc2ccc(Cl)cc2)s1	CHX counter 25, Shiga inhibitor 38
O=C(NCc1cccnc1)c1ccc(Br)s1	none
CCCOc1ccc(-c2nc(OCC)c3ccccc3n2)cc1	Shiga inhibitor 32.0
O=C(O)C1CC=CCC1C(=O)NNS(=O)(=O)c1ccccc1 (configuration not stated)	none
Cc1nc(Nc2ccc(Cl)cc2)c(C#N)c(=O)[nH]1	none (no result: Shiga inhibitor)
N#Cc1cccc(-c2cncnc2NCc2ccccc2)c1	none (no result: CHX counter, Shiga inhibitor, LmPK inh, NS1 function inh)
CCOC(=O)c1ccc(Nc2nc(=O)c3cccnc3s2)cc1	CHX counter 21.8
Cc1cc(NC(=S)Nc2cccc3ccccc23)n[nH]1	CHX counter 27.6, Shiga inhibitor 70.4 (no result: NS1 function inh)
O=C(O)c1csc(-c2cccc(Cl)c2)n1	CHX counter 9.7
Cc1ccc2cc(NC(=O)Cc3ccccc3)ccc2n1	CHX counter 53.3, Shiga inhibitor 91.7
O=C(c1noc2c1CCc1ccccc1-2)N1CCc2ccccc2C1	CHX counter 28, Shiga inhibitor 60
CCCCn1c(O)c(N=NC(=O)c2ccco2)c2ccccc21	CHX counter 66, Shiga inhibitor 86
O=C(NCCCC(NC(=O)OCc1ccccc1)C(=O)O)OCc1ccccc1 (configuration not stated)	NS1 function inh inconclusive
COc1ccc(-n2c(N)c(C#N)c3ccc([N+](=O)[O-])cc3c2=O)cc1	Shiga inhibitor active, Giardia FBPA inh inconclusive
COc1ccc(CNC(=O)C(C)OC(=O)CN2C(=O)COc3ccccc32)cc1 (configuration not stated)	none
Cc1c(C(=O)N2CCCCC2)c(S(=O)(=O)N2CCN(c3ccccc3F)CC2)c(C)n1C	none
O=C(NC(=S)NC1CCCCC1)c1ccccc1	CHX counter 48, Shiga inhibitor 99 (no result: Giardia FBPA inh)
COc1ccc(NC(=S)Nc2ccccc2)cn1	none
CCCNC(=O)c1ccc(COc2ccc(C)cc2)o1	none
Cc1ccc(C)c(N=Cc2c(O)c3ccccc3oc2=O)c1	none (no result: Shiga inhibitor)
COc1cccc(-c2cc(C(F)(F)F)n3nc(C(=O)N4CCCCC4c4cccnc4)cc3n2)c1 (configuration not stated)	CHX counter 19.2, Shiga inhibitor 51.2 (no result: NS1 function inh)
CCCOc1ccc(/C(O)=C2/C(=O)C(=O)N(CCCN3CCOCC3)C2c2ccncc2)cc1 (configuration not stated)	Giardia FBPA inh inconclusive, NS1 function inh 10µM
O=C(O)c1cc(=O)[nH]c(SCc2ccccc2)n1	none (no result: CHX counter, Shiga inhibitor, Giardia FBPA inh, LmPK inh)
CCc1ccc(CN2CCC(n3nccc3NC(=O)C3CCCC3)CC2)cc1	none
COc1ccc(-c2nc(-c3ccncc3)no2)c(OC)c1	CHX counter 61, Shiga inhibitor 110
CCSc1ncccc1-c1nc2ccccc2[nH]1	CHX counter 38.4, Shiga inhibitor 99.3
CCC1CCCCN1C(=O)CCc1nnc(C2CCCCC2)o1 (configuration not stated)	CHX counter 47, Shiga inhibitor 66
Cc1ccc(C(=O)NC(=C(Cl)Cl)S(=O)(=O)c2ccccc2)cc1	CHX counter 102.9, Shiga inhibitor 161.0
O=C(NC(=S)Nc1ccc2oc(=O)ccc2c1)c1ccco1	CHX counter 19, Shiga inhibitor 53
Cc1nc2[nH]c(=O)[nH]c(=O)c2[nH]1	none (no result: CHX counter, Shiga inhibitor, LmPK inh, NS1 function inh)
O=C(/C=C/c1ccccc1Cl)Nn1cnc2ccccc2c1=O	none
CS(=O)(=O)Nc1cccc(-c2ccc3ncnc(N4CCOCC4)c3c2)c1	none (no result: CHX counter, Shiga inhibitor, LmPK inh, NS1 function inh)
Cc1cc(NC(=O)c2noc3c2CCc2ccccc2-3)no1	none
COc1ccc(O[C@H]2C=C[C@@H](c3ccccc3)O[C@H]2COC(=O)CC/C(C)=N\O[C@@H](C)CN2CCCc3nc(C)c(C)cc32)cc1	none (no result: CHX counter, Shiga inhibitor, LmPK inh, NS1 function inh)
COc1ccc(/C=N/NC(=O)CSc2ccccn2)cc1OC	CHX counter 23, Shiga inhibitor 30
COc1ccc(NC(=S)N2CCN(C(=O)C3CCCO3)CC2)cc1 (configuration not stated)	none (no result: Giardia FBPA inh)
CC(=O)Oc1ccc(C(=O)O)cc1OC(C)=O	none
